From PubChem BioAssay
Sampled rows, rich in hits. Any-hit rate of the full collection: about 27%.
CYP2C9 act: activators of human CYP2C9; P11712; recombinant CYP2C9, luciferin-H conversion, luminescence; active compounds read high; factor 1 = untreated enzyme, 0 = blocked; activation factor at 5 µM; 96,000 compounds, 1.4% hits;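 active means activation factor of 2 or more for CYP2C9 at a 5 µM dose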;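 further: 0 = sulfaphenazole-blocked wells and 1 = vehicle-only wells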
CYP2C9 inh: blocks human cytochrome P450 2C9. P11712. CYP2C9 Supersomes, luciferin-H conversion, luminescence. inhibition, % at 5 µM. 96,000 compounds, 20% hits;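 active means blocking of liver enzyme CYP2C9 beyond about 50% at 5 µM, limit read from the data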
CYP2C19 inh: human CYP2C19 inhibition | P33261 | CYP2C19 Supersomes, luciferin-H EGE luminescence, 30 min | inhibition, % at 5 µM | 96,000 compounds, 21% hits | AID 778;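 active means CYP2C19 inhibition above a set limit at 5 µM in the primary screen, cut at about 50% in these data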;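 further: plate controls were negative control wells for no effect and 2.5 mM tranylcypromine positive control for full effect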
Target sequence (P33261 whole entry, looked up): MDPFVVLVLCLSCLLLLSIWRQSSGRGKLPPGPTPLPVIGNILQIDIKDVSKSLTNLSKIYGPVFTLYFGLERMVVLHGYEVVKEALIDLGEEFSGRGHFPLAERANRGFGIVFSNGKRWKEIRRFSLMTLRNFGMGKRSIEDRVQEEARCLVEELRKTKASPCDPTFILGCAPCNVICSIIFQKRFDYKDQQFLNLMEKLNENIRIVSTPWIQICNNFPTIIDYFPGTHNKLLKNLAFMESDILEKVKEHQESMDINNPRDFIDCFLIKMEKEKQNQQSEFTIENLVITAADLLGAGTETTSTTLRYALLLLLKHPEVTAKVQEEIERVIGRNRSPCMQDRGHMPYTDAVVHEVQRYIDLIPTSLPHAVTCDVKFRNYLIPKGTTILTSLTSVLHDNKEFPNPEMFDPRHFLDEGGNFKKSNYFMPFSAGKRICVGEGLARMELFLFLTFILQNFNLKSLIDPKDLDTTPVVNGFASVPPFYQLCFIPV
EphB4 ephrin blk: EphB4-ephrin-B2 interaction antagonism; EphB4 LBD / TNYL-RAW-Alexa532 peptide, fluorescence polarization; inhibition, % at 7 µM; 97,000 compounds, 0.15% hits; AID 720;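 active means inhibition above the screen-wide mean inhibition plus 3 SD, cut at about 15% in these data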;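 further: 0% = DMSO wells and 100% = excess unlabeled TNYL-RAW peptide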
CYP2C19 activ: cytochrome P450 2C19 (human) activation. P33261. recombinant CYP2C19, luciferin-H EGE luminescence; active compounds read high; 0 = fully inhibited enzyme, 1 = untreated enzyme. activation factor at 5 µM. 96,000 tested, under 10 active;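 active means activation factor of at least 2 at 5 µM in the primary screen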;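 further: 0 = wells with 2.5 mM tranylcypromine and 1 = vehicle-only wells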
An asterisk follows results filed as active; x = not tested or not shown; [ ] = remark or other dose.

SMILES	CYP2C9 act	CYP2C9 inh	CYP2C19 inh	EphB4 ephrin blk	CYP2C19 activ
COc1cccc(NC(=O)c2ccccc2-c2nc(-c3ccc(Cl)cc3)no2)c1	0.2	83*	69*	3	0.3
COc1cc(OC)cc(C(=O)N/N=C/c2ccc(OC)c(COc3ccc(F)cc3)c2)c1	0.9	10	33	1	0.7
Cc1oc(-c2ccccc2Cl)cc1-c1nn2c(-c3ccco3)nnc2s1	1	1	4	x	1
CN1c2ccccc2C(C)(C)C12C=Nc1c(cc(N3CCOCC3)c3ccccc13)O2 (configuration not stated)	0.3	70*	30	-6	0.7
CCn1c(CSCc2ccc(C)cc2)nnc1SCC(=O)N1CCN(c2ccccc2)CC1	0.2	78*	34	2	0.7
Cc1cc2nc(C)n(CCCNC(=O)Nc3cccc4ccccc34)c2cc1C	0.4	57*	46	-4	0.5
CCOC(=O)c1cc2c(ccn2C)n1Cc1ccccc1C	0.9	12	35	1	0.6
CCOC(=O)c1cnc(SCc2ccccc2)nc1N	1	-4	14	-4	0.9
O=C(CSc1nnc2c(n1)[nH]c1ccccc12)Nc1ccc2c(c1)OCO2	0.4	64*	5	2	1
CC(C)CCSc1nc(N2CCOCC2)c2c(c1C#N)CC(C)(C)OC2	0	98*	63*	7	0.4
CC(C)NC(=O)C(=O)NCCc1ccc(Cl)cc1	1	2	92*	-5	0.1
CSc1nc(N(C)NC(=O)c2ccccc2)c2ccccc2n1	0.3	65*	88*	-2	0.1
Brc1cc2[nH]cnc2c2ccccc12	1.2	-21	50*	4	0.5
Cc1ccccc1-c1noc(N)c1C#N	0.6	43	7	5	0.9
CCOC(=O)c1cncc(NC(=O)c2ccccc2)c1	1	2	21	-4	0.8
COc1cccc2cc(-c3nc(-c4cccs4)cs3)c(=O)oc12	0.2	83*	43	1	0.6
c1csc(CNc2nc3ccccc3n2CCN2CCOCC2)c1	0.5	51*	43	-1	0.6
CCC(=O)Nc1cc2c(C)cc(=O)oc2cc1C	0.9	7	14	2	0.9
CC1CCC(C(C)C)C2=C1C(C#N)(C#N)C(C#N)(C#N)C(c1ccccc1)N2 (configuration not stated)	0.3	70*	48	4	0.5
CC/C(=C\C(=O)c1cccnc1)Nc1ccc(C)c(C)c1	0.4	58*	71*	-5	0.3
COc1ccc(CCNC(=O)CCN2C(=O)COc3ccccc32)cc1OC	0.8	24	82*	x	0.2
CCOC(=O)N1CCN(C(=O)c2ccc3c(=O)n(CC4CCCO4)c(=S)[nH]c3c2)CC1 (configuration not stated)	0.8	17	10	4	0.9
CCOC(=O)N1CCN(C(=O)CSc2cc(C)nc3c(-c4ccccc4OC)c(C)nn23)CC1	0.6	42	28	-6	0.7
Cc1ccccc1NC(=O)C1CC(=O)N(c2ccccc2F)C1 (configuration not stated)	1	-4	24	2	0.8
O=C(COC(=O)C1CC(=O)N(c2ccc3c(c2)OCCO3)C1)NC1CCCc2ccccc21 (configuration not stated)	0.8	21	4	-5	1
SMILES	CYP2C9 act	CYP2C9 inh	CYP2C19 inh	EphB4 ephrin blk	CYP2C19 activ
COc1ccc2c(c1)cc(C(=O)O)n2C	1.2	-16	-10	-1	1.1
O=C(CN1CCN(c2ccccc2)CC1)Nc1cccc(C(F)(F)F)c1	0.7	29	27	-2	0.7
CON(c1nc(Cl)nc(N(C)C)n1)S(=O)(=O)c1ccccc1Cl	1.2	-24	69*	-3	0.3
CCc1nc(NCCCn2ccnc2)c2oc3ccccc3c2n1	0	98*	91*	-6	0.1
C=CCN1C(=O)S/C(=C\c2ccc(N3CCOCC3)cc2C)C1=O	0.9	8	13	4	0.9
Cc1cccc(C)c1Nc1nnc(SCc2cc([N+](=O)[O-])cc3c2OCOC3)s1	0.5	51*	-5	3	1.1
COc1cc(C(=O)O/N=C2/C=CC(=O)C(C)=C2C)cc(OC)c1OC	0.6	41	9	0	0.9
COCCCNc1c2c3c(cccc3[nH]c1=O)C(=O)c1ccccc1-2	0.4	61*	40	48*[fluorescence artefact?]	0.6
CCC1(C)Cc2ccccc2-c2nc(NCCO)[nH]c(=O)c21 (configuration not stated)	0.3	69*	56*	-1	0.4
CCOCCCn1c(=S)[nH]c2cc3c(cc2c1=O)OCO3	0.5	48	68*	x	0.3
Cc1[nH]c2ccccc2c1/C=N/Nc1nc(Nc2ccc(F)cc2)nc(N2CCOCC2)n1	1.3	-25	1	1	1
CCOC(=O)N1CCN(C(=O)CCCn2c(=S)[nH]c3ccccc3c2=O)CC1	0.8	22	52*	7	0.5
O=C(CS(=O)(=O)c1c[nH]c2ccccc12)NC1CCCCC1	1.7	-66	51*	1	0.5
c1ccc(N2CCN(c3ccccc3)C2c2cccs2)cc1	1.1	-7	52*	2	0.5
COc1ccc(C)cc1NC(=O)CN1CCN(CC(=O)Nc2ccccc2F)CC1	0.9	12	61*	-7	0.4
COc1ccc(S(=O)(=O)N2CCCCC2)cc1C(C)C	0.8	22	31	-11	0.7
O=C(O)C1CC(=O)N(C2CCCCC2)C1c1ccccc1 (configuration not stated)	0.9	8	4	-4	1
COc1ccc(NC(=O)CCCSc2nc(-c3ccco3)cc(C(F)(F)F)n2)cc1OC	x	x	x	-1	x
CCOC(=O)C1=C(C)N(C)C(=O)NC1c1cccc(O)c1 (configuration not stated)	0.9	5	14	3	0.9
COC(=O)c1ccc(NC(=O)c2cccc(OC)c2)cc1	1	2	49	-13	0.5
CC1=C(C(=O)Nc2ccccc2)C(c2ccccc2)N2C(=O)CSC2=N1 (configuration not stated)	0.9	8	3	3	1
COc1ccccc1NC(=O)CCN1CCCCCC1	0.9	6	0	-2	1
COc1ccc(NC2=NCC(=O)N2c2ccccc2)c(OC)c1	0.5	52*	64*	8	0.4
O=S(=O)(NCCC1=CCCCC1)c1cccc(S(=O)(=O)N2CCOCC2)c1	0.2	75*	76*	-3	0.2
CC1CC(=O)N(CC(=O)NCc2ccc3c(c2)OCO3)c2ccccc2S1 (configuration not stated)	0.6	42	100*	4	0
CC(C)c1nc(SCC(=O)Nc2ccc3c(c2)OCO3)n[nH]1	0.8	22	73*	-1	0.3
Cc1ccc(C(=O)O/N=C\c2ccc(N3CCCCC3)c([N+](=O)[O-])c2)cc1	0.4	61*	43	-2	0.6
Cn1c(=O)c2c(nc(Oc3ccc4c(c3)OCO4)n2Cc2ccc(Cl)cc2)n(C)c1=O	0.7	27	-6	-2	1.1
O=C(CN1CCN(S(=O)(=O)c2ccccc2)CC1)NC(=O)NCc1ccccc1	0.4	62*	36	1	0.6
O=C(NC1CCCCC1)C(c1ccncc1)N(Cc1ccccc1)C(=O)c1ccc(-c2ccccc2)[nH]1 (configuration not stated)	0.1	95*	93*	4	0.1
